Screening results deposited in PubChem by National Center for Advancing Translational Sciences (NCATS).
Mm-Cpn inhibitor: M. maripaludis TRiC chaperonin inhibition. purified Mm-Cpn ATPase, ADP Transcreener TR-FRET. Potency, µM (top dose mostly 76.9 µM), for the others: top-dose activity, negative = inhibition, actives largely listed as inhibitors. actives 0.031% (n = 330,000); note: potency is the fitted concentration of half-maximal effect; % is set by controls: 0 for no effect and ±100 for the full control effect; nearly all actives have a fitted effect of over 80% in size
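Measured: ADP formation by purified Mm-CPN. Conditions: 25 nM protein, 10 uM ATP, Tris pH 7.4 with Mg2+, K+ and DTT, 37°C for 30 min. Detection: Transcreener HTRF after 30 min at room temperature.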
GLP-1R agonist: GLP-1 receptor (human) agonism; Potency, µM (doses to about 45.6 µM), for the others: top-dose activation, actives largely listed as activators; AID 624172; HEK293 GLP-1R CRE-luciferase, luminescence, 4-6 h; cells express a hypersensitive GLP-1R form; P43220; actives 0.007% (n = 380,000); note: potency is the fitted concentration of half-maximal effect; % of control where 0% means no effect
Target sequence (P43220 whole entry, looked up): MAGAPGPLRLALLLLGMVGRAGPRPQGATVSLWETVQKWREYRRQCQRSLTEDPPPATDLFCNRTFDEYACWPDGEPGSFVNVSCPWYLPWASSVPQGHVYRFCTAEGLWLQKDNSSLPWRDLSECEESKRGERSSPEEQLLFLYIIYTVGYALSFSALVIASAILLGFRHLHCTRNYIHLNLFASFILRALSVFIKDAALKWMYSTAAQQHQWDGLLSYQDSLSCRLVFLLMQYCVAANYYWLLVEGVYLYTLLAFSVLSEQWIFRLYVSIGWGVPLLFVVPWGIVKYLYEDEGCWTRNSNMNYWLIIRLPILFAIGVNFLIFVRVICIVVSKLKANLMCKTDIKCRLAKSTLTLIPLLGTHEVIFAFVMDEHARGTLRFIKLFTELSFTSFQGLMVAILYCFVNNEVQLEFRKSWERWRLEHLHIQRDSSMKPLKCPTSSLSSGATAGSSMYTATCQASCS
uPA surface inh: inhibitors of cell surface uPA generation | Potency, µM (titrated, usually from 38.3 µM), inactives show at the highest dose activity change, negative = inhibition, hits mostly inhibitors | AID 540303 | cell surface uPA generation assay, qHTS | actives 0.31% (n = 330,000); active = well fitted inhibition curve with a large enough effect; inconclusive = small, poorly fitted or top-dose-only effect; inactive = no such curve, though single readings can be large or run the other way; tested in mouse RAW 264.7 cells; note: potency is the fitted concentration of half-maximal effect; % is set by controls: 0 for no effect and ±100 for the full control effect; nearly all actives have a fitted effect of over 55% in size
GLP1R cytotox: cytotoxicity in counter-screen for GLP-1R inverse agonists. actives 0.13% (n = 410,000). Potency, µM (top dose mostly 38.3 µM), for inactives: at the highest dose activity change, negative = inhibition, actives largely listed as inhibitors. HEK293 cAMP-luciferase reporter cells, luminescence, 24 h. AID 624418;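 note: loss of luciferase light is scored as toxicity; potency is the fitted concentration of half-maximal effect; % is set by controls: 0 for no effect and ±100 for the full control effect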
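Quantitative HTS format, 1536 wells, 200 cells/uL seeded. Compounds: 23 nL, 24 h, 37 °C. Detection: luciferase reagent, luminescence at 12 min RT; decreased signal taken as cytotoxic.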
CCT chaperon mod: cytosolic chaperonin activity modulation | purified chaperonin ATPase assay, HTRF ADP detection, 30 min | activity change, % (concentration not given with the values), hits read low | actives 0.3% (n = 360,000) | AID 651819; in the data active = activity change below about -30%; note: % is set by controls: 0 for no effect and ±100 for the full control effect
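Enzyme 40 or 20 nM (batch-dependent) in Tris pH 7.4/KCl/MgCl2/DTT; cpd 76 uM single point; ATP 10 uM; 30 min 37 °C; Transcreener ADP HTRF detection, 30 min RT; ratio 665/615.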
GLP-1R inv ag: acts as inverse agonist at human GLP-1 receptor | HEK293 GLP-1R CRE-luciferase, luminescence, 24 h; GLP-1R form is constitutively active | Potency, µM (highest dose often 38.3 µM), without a hit: top-dose activity change, negative = inhibition, usual class: inhibitors | actives 1.6% (n = 410,000) | AID 624417; note: potency is the fitted concentration of half-maximal effect; % is set by controls: 0 for no effect and ±100 for the full control effect; nearly all actives have a fitted effect of over 55% in size
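Constitutively active GLP-1R drives a cAMP-responsive luciferase in stably transfected HEK293 cells; test compounds are added after overnight (12 h) attachment and left 24 hr, and signal loss in luminescence marks inhibition.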
* hit, by the source's call. Most compounds without a hit are left out; they make up all but 2.2% or so of the library. Unless noted, calls come from the whole dose curve; as a rule, active = well fitted curve in the direction sought with a large enough effect; inconclusive = small, poorly fitted or top-dose-only effect, or another doubt; inactive = no such curve, though single readings can be large; an effect the other way counts as inactive or inconclusive.

For Cc1ccc(/C=C2\SC(=S)N(CCCC(=O)Nc3ccc(O)cc3)C2=O)cc1 the results were Mm-Cpn inhibitor -0.6%, GLP-1R agonist 5.6%, uPA surface inh 2.3%, GLP1R cytotox -42.4%, CCT chaperon mod -0.1 and GLP-1R inv ag inconclusive.
`NC(c1ccccc1)c1ccncc1` (centres undefined) gave Mm-Cpn inhibitor 1.6%, GLP-1R agonist inconclusive, uPA surface inh 1.6%, GLP1R cytotox -13.5%, CCT chaperon mod -42.6* and GLP-1R inv ag 11.8%.
COc1ccc(C2C(C#N)=C(N)N(Nc3ccccc3)C3=C2C(=O)CC(C)(C)C3)cc1C (centres undefined) was read as Mm-Cpn inhibitor -1.1%, GLP-1R agonist -11.9%, uPA surface inh 0.2%, GLP1R cytotox 162.5%, CCT chaperon mod -0.2 and GLP-1R inv ag inconclusive.
For C(=N\Nc1nc2ccccc2[nH]1)/c1ccccn1 the results were Mm-Cpn inhibitor 1.5%, GLP-1R agonist -11.6%, uPA surface inh inconclusive, GLP1R cytotox 11.2µM*, CCT chaperon mod 0.5 and GLP-1R inv ag inconclusive.
For COc1ccccc1-c1cc(C(=O)NCc2cccs2)no1 the results were Mm-Cpn inhibitor -1.9%, GLP-1R agonist 5.9%, uPA surface inh 3.1%, GLP1R cytotox 17.6%, CCT chaperon mod -0.5 and GLP-1R inv ag -0.4%.
Screening COc1ccc(/C=N/NC(=O)c2cc(C(C)(C)C)[nH]n2)cc1COc1ccc(F)cc1F returned Mm-Cpn inhibitor 0.8%, GLP-1R agonist -6.1%, uPA surface inh -13.4%, GLP1R cytotox inconclusive, CCT chaperon mod -0.5 and GLP-1R inv ag 6.31µM*.
CC1C/C(=N\NC(N)=S)c2cc(Cl)ccc2S1 (centres undefined) was read as Mm-Cpn inhibitor -12.5%, GLP-1R agonist -16.0%, uPA surface inh -5.0%, GLP1R cytotox 2.24µM*, CCT chaperon mod 1.0 and GLP-1R inv ag inconclusive.
`NC(=O)CSc1nnc(-c2cc3ccccc3o2)n1Cc1ccccc1` gave Mm-Cpn inhibitor 7.2%, GLP-1R agonist 2.1%, uPA surface inh 3.7%, GLP1R cytotox -16.5%, CCT chaperon mod -61.9* and GLP-1R inv ag 0.4%.
`COc1ccc(CNC(=O)CCc2ccc(S(=O)(=O)N3CCCCCC3)cc2)cc1` gave Mm-Cpn inhibitor -1.2%, GLP-1R agonist 4.4%, uPA surface inh inconclusive, GLP1R cytotox 3.4%, CCT chaperon mod -0.3 and GLP-1R inv ag -25.2%.
CC(=O)c1ccc(NC(=O)CCCc2nc(-c3cccc(C)c3)no2)cc1 was read as GLP1R cytotox 4.9% and GLP-1R inv ag -1.2%.
Cc1ccccc1C(=O)N1CCC(C(=O)Nc2nc3ccc(F)cc3s2)CC1 was read as Mm-Cpn inhibitor 3.0%, GLP-1R agonist -7.0%, uPA surface inh 1.2%, GLP1R cytotox -5.1%, CCT chaperon mod -0.7 and GLP-1R inv ag 10µM*.
Cc1ccc(-c2nc(S(=O)(=O)c3ccc(C)cc3)c(N3CCCCC3)o2)cc1 was read as GLP1R cytotox 0.8% and GLP-1R inv ag -5.9%.
CC(C)N1CC(C(=O)Nc2ccc(Cl)c(Cl)c2)CC1=O (centres undefined) was read as Mm-Cpn inhibitor -3.0%, GLP-1R agonist 3.8%, uPA surface inh -8.4%, GLP1R cytotox -15.6%, CCT chaperon mod -3.1 and GLP-1R inv ag inconclusive.
`O=C(Nc1ccccc1OCc1ccccc1)c1ccccc1Br` gave Mm-Cpn inhibitor 1.3%, GLP-1R agonist 16.6%, uPA surface inh -29.5%, GLP1R cytotox 24.1%, CCT chaperon mod 0.2 and GLP-1R inv ag 10µM*.
Screening O=C(NC1CCCC1)c1cc(COc2ccc3ncccc3c2)on1 returned Mm-Cpn inhibitor 0.1%, GLP-1R agonist 4.4%, uPA surface inh -29.4%, GLP1R cytotox -2.1%, CCT chaperon mod -1.0 and GLP-1R inv ag -12.0%.
`COc1ccc2cc(-c3cc(C(=O)O)c4ccccc4n3)ccc2c1` gave Mm-Cpn inhibitor -0.5%, GLP-1R agonist -19.6%, uPA surface inh -17.0%, GLP1R cytotox 14.1%, CCT chaperon mod -0.3 and GLP-1R inv ag 2.24µM*.
`CCOc1ccc(OCCOCCN2CCc3ccccc3C2)cc1` gave Mm-Cpn inhibitor -1.2%, GLP-1R agonist 5.8%, uPA surface inh 2.4%, GLP1R cytotox -30.6%, CCT chaperon mod 1.3 and GLP-1R inv ag -13.8%.
Screening O=C1C(=O)N(CCS(=O)(=O)c2ccccc2)c2ccc(Cl)cc21 returned Mm-Cpn inhibitor 0.3%, GLP-1R agonist 0.3%, uPA surface inh inconclusive, GLP1R cytotox -38.5%, CCT chaperon mod -0.2 and GLP-1R inv ag inconclusive.
COc1ccccc1C(=O)COC(=O)Cn1[nH]c(=O)c2ccccc2c1=O was read as Mm-Cpn inhibitor 1.3%, GLP-1R agonist -3.6%, uPA surface inh -0.9%, GLP1R cytotox -12.0%, CCT chaperon mod -30.8* and GLP-1R inv ag -7.6%.
Screening O=C(NC1CCCCC1)c1ccc(CSc2nc3cccnc3n2Cc2ccc(F)cc2)cc1 returned GLP1R cytotox -8.0% and GLP-1R inv ag -10.7%.
S=c1[nH]nc(C2CCCCC2)n1/N=C/c1ccncc1 was read as Mm-Cpn inhibitor -4.1%, GLP-1R agonist -2.0%, uPA surface inh -11.9%, GLP1R cytotox 5.2%, CCT chaperon mod -0.9 and GLP-1R inv ag 1.78µM*.
Cc1cc(C)cc(NS(=O)(=O)c2ccc3[nH]cc(C(=O)NC4CCCCC4)c(=O)c3c2)c1 was read as GLP1R cytotox -17.9% and GLP-1R inv ag 7.08µM*.
`COc1cc(CN2CCN(c3cccc(Cl)c3)CC2)cc(OC)c1OC` gave Mm-Cpn inhibitor 1.8%, GLP-1R agonist 9.0%, GLP1R cytotox inconclusive, CCT chaperon mod -1.5 and GLP-1R inv ag 5.01µM*.
`O=C(Nc1c(-c2ccccc2)nc2ccccn12)c1cccc(F)c1` gave Mm-Cpn inhibitor 2.8%, GLP-1R agonist 2.8%, uPA surface inh -3.8%, GLP1R cytotox -7.3%, CCT chaperon mod -0.3 and GLP-1R inv ag 10µM*.
`COc1ccc(NC(=O)C2CCCN(S(=O)(=O)c3c(C)[nH]c(=O)[nH]c3=O)C2)cc1OC` (centres undefined) gave Mm-Cpn inhibitor 0.2%, GLP-1R agonist 1.0%, uPA surface inh -4.6%, GLP1R cytotox 0.6%, CCT chaperon mod -2.2 and GLP-1R inv ag -16.3%.
Screening CC(=O)C(Sc1nc(-c2ccccc2Cl)nc2c1c(=O)n(C)c(=O)n2C)C(=O)N(C)C (centres undefined) returned GLP1R cytotox -6.3% and GLP-1R inv ag 4.5%.
`Cc1ccc(C)c(CSc2nnc3[nH]c(=O)cc(C)n23)c1` gave GLP1R cytotox -1.9% and GLP-1R inv ag 0.1%.
